Hits are enriched below; roughly 0.9% of the tested compounds scored in any of these assays.
B2AR arrestin: agonists driving beta-arrestin recruitment to human beta2-adrenergic receptor | 0.02% of 330,000 active | beta-arrestin recruitment to beta2AR, cell-based reporter | Potency, µM (top dose mostly 46.1 µM), usual class: activators | P07550; note: nearly all actives have a fitted effect of over 65% in size
L3MBTL1 inh: L3MBTL1 (human) inhibition. Q9Y468. AlphaScreen L3MBTL1–H3K9me1 peptide binding. Potency, µM (titrated, usually from 57.1 µM), hits mostly inhibitors. 0.66% of 230,000 active; note: nearly all actives have a fitted effect of over 60% in size
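AlphaScreen assay: L3MBTL1 (50 nM final) was preincubated 30 min at room temperature with biotinylated H3(1-15)K9me1 peptide (75 nM final), then 30 min with library compounds; streptavidin donor and nickel chelate acceptor beads (10 ug/mL final) added, 30 min dark.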
Six1-Eya2 inh: inhibitors of human Six1/Eya2 interaction; AlphaScreen GST-Six1/His-Eya2 binding, biochemical; hits give low values; activity change, % (test concentration not listed); 0.56% of 360,000 active; Q15475+O00167; in the data active = activity change below about -65%; inconclusive = mostly about -30% to -63%
Target sequence (O00167 whole entry, looked up): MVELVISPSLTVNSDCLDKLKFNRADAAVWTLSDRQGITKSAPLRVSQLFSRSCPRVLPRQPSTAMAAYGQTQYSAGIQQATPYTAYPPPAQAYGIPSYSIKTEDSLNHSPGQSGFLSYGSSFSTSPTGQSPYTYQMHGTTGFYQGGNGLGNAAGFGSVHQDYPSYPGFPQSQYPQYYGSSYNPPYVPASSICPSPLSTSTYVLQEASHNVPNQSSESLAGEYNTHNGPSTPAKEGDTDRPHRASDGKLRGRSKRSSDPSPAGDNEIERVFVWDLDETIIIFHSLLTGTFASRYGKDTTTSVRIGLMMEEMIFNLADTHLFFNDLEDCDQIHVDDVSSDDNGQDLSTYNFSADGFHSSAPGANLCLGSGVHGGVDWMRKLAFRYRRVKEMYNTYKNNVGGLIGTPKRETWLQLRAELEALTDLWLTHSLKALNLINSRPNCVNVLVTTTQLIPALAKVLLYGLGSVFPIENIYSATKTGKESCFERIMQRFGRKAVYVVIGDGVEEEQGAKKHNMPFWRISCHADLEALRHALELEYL
Target sequence (Q15475 whole entry, looked up): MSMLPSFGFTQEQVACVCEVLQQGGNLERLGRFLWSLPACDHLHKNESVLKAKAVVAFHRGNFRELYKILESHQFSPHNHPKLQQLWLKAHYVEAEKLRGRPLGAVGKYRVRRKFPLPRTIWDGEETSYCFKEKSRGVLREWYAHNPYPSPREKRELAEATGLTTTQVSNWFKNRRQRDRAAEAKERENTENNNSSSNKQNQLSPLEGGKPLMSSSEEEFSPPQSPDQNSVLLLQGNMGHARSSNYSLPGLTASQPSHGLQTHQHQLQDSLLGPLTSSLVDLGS
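AlphaScreen luminescence read after one hour at 37 °C in darkness. Pin-transferred compounds met GST-Six1 and His-Eya2 protein (5X stock 250 nM/500 nM) plus glutathione donor and Ni-chelate acceptor beads (5X, 50 ug/mL).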
CtBP-E1A inh: inhibitors of CtBP/E1A interaction | AlphaScreen GST-E1A/His-CtBP binding, 1536-well; hits give low values | activity change, % (concentration not given with the values) | 0.49% of 340,000 active | AID 651724; in the data active = activity change below about -65%; inconclusive = mostly about -30% to -63%
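Homogeneous bead-based format: GST-tagged E1A captured on glutathione donor beads, His-tagged CtBP on nickel acceptor beads; compounds precede bead addition by 2 h at 37 °C.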
Eya2 phos inh: Eya2 (human) phosphatase inhibition | recombinant Eya2, OMFP fluorescence dephosphorylation (OMFP is methylfluorescein phosphate) | 0.006% of 330,000 active | Potency, µM (titrated, usually from 76.9 µM), hits mostly inhibitors | O00167
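Eya2 (0.2 uM) preincubated 10 min at ambient with compound, then OMFP substrate added at 50 uM; 10 min reaction in 50 mM HEPES pH 7.5, 50 mM NaCl, 5 uM MgCl2, 0.05% BSA, 1 mM DTT. Fluorescence read at Ex 485/Em 525 nm.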
Hits are given with their value; . = inactive; ? = inconclusive; / = no result given; [ ] = another dose, or the depositor's remark. Unless noted, calls come from the whole dose curve; as a rule, active = well fitted curve in the direction sought with a large enough effect; inconclusive = small, poorly fitted or top-dose-only effect, or another doubt; inactive = no such curve, though single readings can be large; an effect the other way counts as inactive or inconclusive.

SMILES	B2AR arrestin	L3MBTL1 inh	Six1-Eya2 inh	CtBP-E1A inh	Eya2 phos inh
Cc1[nH]c2ccccc2c1CCNC(=O)c1ccc2c(c1[N+](=O)[O-])C(=O)c1ccccc1C2=O	.	.	-73.3	.	.
Cc1[nH]nc2c1C(c1ccc(F)cc1)C(C#N)=C(N)O2 (stereo unspecified)	.	.	.	.	.
O=S1(=O)CCN(Cc2ccncc2)CC1	/	/	.	.	/
Cc1ccc(N(CC(=O)N2CCCC2)S(C)(=O)=O)c(C)c1	.	.	.	.	.
CC(C)CC(=O)C1=C(O)C(=O)N(Cc2ccccc2)C1c1ccccc1 (stereo unspecified)	.	.[2.29 µM]	.	/	.
COCCCNC(=O)CSc1ccsc1[N+](=O)[O-]	.	.	.	/	.
CCOC(=O)C1CCN(C(=O)Nc2ccc3nc(-c4ccco4)c(-c4ccco4)nc3c2)CC1	.	3.5µM	?	.	.
CC(C)[C@@H]1CC[C@@H](C)C[C@@H]1P(=O)(c1ccccc1)c1ccccc1	/	/	/	/	.
CN(O)/C=c1/ccc2c(n1)C(=O)C=CC=2	.	20µM	-93	-96	.
COc1cc(/C=C2\SC(=Nc3ccc(O)cc3)NC2=O)cc(OC)c1OC	.	/	.	.	.
CC1(C(=O)NS(=O)(=O)C2CC2)CCN(C(=O)c2ccccc2F)C1 (stereo unspecified)	/	/	.	.	/
CCc1ccccc1NC(=O)CSc1nc2n[nH]c(C)c2c(=N)n1-c1cccc(OC)c1	.	.	?	-69.9	.
O=[N+]([O-])c1ccc2c(OCc3nnc(-c4ccccc4Br)o3)ncnc2c1	.	.	-70	-85	.
CC1=NCCN1S(=O)(=O)c1ccccc1[N+](=O)[O-]	.	/	-93	/	.
COc1ccc(CC(=O)Oc2ccc(F)cc2)cc1	.	.	.	.	.
Cc1cc2c(s1)c1c(C)nn(Cc3ccccc3F)c(=O)c1n2C	.	.	/	/	.
COc1ccc(-c2nn(-c3ccccc3)cc2/C=C2/SC(=S)N(CCC(=O)O)C2=O)cc1	.	/	.	.	.
Cc1ccc2c(c1)C1CN(C)CCC1N2Sc1ccccc1[N+](=O)[O-] (stereo unspecified)	.	/	?	?	.
O=C1CSC(=S)N1N=Cc1c(O)ccc2ccccc12	/	/	-88	-89	/
CCN(CC)c1ccc(/C=C2/C(=O)c3ccc(C(=O)O)cc3C2=O)cc1	.	25µM	.	.	.
COc1cccc(/C=N/NC(=O)CNC(=O)CCc2ccccc2)c1O	.	.	-69	/	.
Oc1ccccc1C(=S)N1CCN(C(=S)c2ccccc2O)CC1	.	/	.	/	.
O=C(Nc1ccccc1)c1cc(C2CCCCN2C(=O)c2ccccc2)on1 (stereo unspecified)	/	/	.	.	/
CC1(C)CC(NC(=O)c2ccccc2NS(=O)(=O)c2ccc(Br)cc2)CC(C)(C)N1	/	/	.	.	/
Nc1c(N2CCCC2)cc(Cl)c2nonc12	.	28µM	.	?	.
SMILES	B2AR arrestin	L3MBTL1 inh	Six1-Eya2 inh	CtBP-E1A inh	Eya2 phos inh
CCOC(=O)C(NCc1ccccn1)(NC(=O)c1cccnc1)C(F)(F)F (stereo unspecified)	.	/	-83	.	.
c1coc(-c2ccc3ncnc(NCc4cccs4)c3c2)c1	.	.	/	/	.
C[C@H]1O[C@@H](n2cc(F)c(=O)[nH]c2=O)[C@H](O)[C@H]1O	/	/	/	/	.
Cc1[nH]n(-c2ccccc2)c(=O)c1/C=N\NC(=O)C1COc2ccccc2O1 (stereo unspecified)	.	.	-89	-81	.
CN(C)c1ccc(C=c2c3cc([N+](=O)[O-])ccc3n3c2cc(-c2ccccc2)[n+]3C)cc1	/	/	-80.4	.	/
O=C(NC(c1ccc(F)cc1)c1ccc2ccccc2n1)C1CCN(CCOc2ccc(Cl)cc2)CC1 (stereo unspecified)	/	/	.	.	/
O=C1CCCC(O)=C1C(C#Cc1ccccc1)C1=C(O)CCCC1=O	.	.	.	.	.
Cc1[nH]ccc(=O)c1OCc1ccccc1	.	.	.	.	.
COc1ccc(C(=O)Nc2nc3ccccc3[nH]2)cc1S(=O)(=O)N1CCCC1	.	/	?	-70	.
CC(=O)c1c(C)[nH]c(C(=O)Nc2cccc(C(F)(F)F)c2)c1C	.	/	.	.	.
CC(C)C[C@@H](COCc1ccc([N+](=O)[O-])cc1)N1CCN(C(=O)c2ccc(C(F)(F)F)cc2)CCC1=O	/	/	-68.5	-90.0	/
CCC1(c2ccccc2)NC(=O)N(CC(=O)NC2(C#N)CCCCC2)C1=O (stereo unspecified)	.	.	.	.	.
COc1ccc(C(=O)Nn2c(SCC(=O)N3CCC(C)CC3)nc3ccccc3c2=O)cc1	.	.	?	-71	.
COCC(=O)N/N=C/c1c(C)[nH]n(-c2ccccc2)c1=O	.	/	-77	-90	.
COc1cc(OC)cc(-c2c(Sc3ccccc3)c3cc(-c4ccc5c(c4)OCCO5)ccc3n2C)c1	/	/	.	.	/
CCc1ccccc1N(CC(=O)NC(C)(C)CC)C(=O)CCC(=O)Nc1nccs1	.	.	.	.	.
COC(=O)N/N=C\c1c(C)[nH]n(-c2ccccc2)c1=O	.	.	.	.	.
O=c1[nH]cnc2nn(-c3ccccc3)nc12	.	.	?	-65.4	.
Cc1ccn2c(NC3CCCC3)c(-c3ccncc3)nc2c1	.	/	.	.	.
Cc1cc(/C=N/n2c(COc3ccccc3)nc3ccccc3c2=O)c(O)c([N+](=O)[O-])c1	.	5.6µM	-88	-80	.
CCCc1cc(N2CCN(C(=O)c3ccco3)CC2)n2c(nc3ccccc32)c1C#N	.	/	?	-67.4	.
O=C(COC(=O)c1cc(-c2ccco2)nc2ccccc12)NCc1ccccc1	.	/	.	.	.
O=C(O)c1ccc(CSc2nc3ccccc3c(=O)n2-c2ccccc2)cc1	.	.	.	/	.
OC1(c2nc3ccccc3[nH]2)CCCCC1	.	.	.	.	.
CNc1nc(-c2ccccn2)nnc1-c1ccccc1	.	/	-92.7	-94.8	.
SMILES	B2AR arrestin	L3MBTL1 inh	Six1-Eya2 inh	CtBP-E1A inh	Eya2 phos inh
S=C(NCCc1ccccc1)N/N=C/c1cccc(Cl)c1Cl	.	.	.	.	.
O=C(Nc1ccc2nc(-c3ccco3)c(-c3ccco3)nc2c1)N1CCCCCC1	.	3.5µM	?	.	.
O=C(CSc1ccc(-c2ccccn2)nn1)NCc1ccc(F)cc1	.	/	-81	-66	.
Cc1cccc(-c2nc3ccccc3c(=O)n2NC(=O)/C=C/c2ccc([N+](=O)[O-])cc2)c1	.	.	.	-81.0	.
CC(=O)N/N=C/c1c(C)[nH]n(-c2ccccc2)c1=O	.	/	-73	-68	.
O=C(N/N=C/c1c(O)ccc2ccccc12)c1[nH]ncc1Br	.	.	-85	-90	.
CCOC(=O)C1CCN(c2nc(C)cc(C)c2C#N)CC1	.	.	.	.	.
CN(C)C(=O)c1ccc2c(c1[N+](=O)[O-])C(=O)c1ccccc1C2=O	.	.	.	.	.
O=C(Nc1nc(-c2ccccn2)cs1)c1cc(S(=O)(=O)N2CCOCC2)ccc1F	.	?	-90	?	.
Cc1ccn2c(NC3CCCC3)c(-c3ccccn3)nc2c1	.	/	-66	-80	.
O=C1CC[C@@H](C(=O)N2CSC[C@@H]2C(=O)Nc2cccc(C(F)(F)F)c2)N1	/	/	.	.	/
O=C(N=Nc1c(O)[nH]c2ccc([N+](=O)[O-])cc12)c1ccccc1Cl	.	.	.	/	.

From PubChem
